From PubChem BioAssay (NCATS)
Inconclusive results are not listed. Active and inactive are the calls of the source. Unless noted, calls follow the shape of the dose curve; as a rule, active = well fitted curve in the direction sought with a large enough effect; inconclusive = small, poorly fitted or top-dose-only effect, or another doubt; inactive = no such curve, though single readings can be large; an effect the other way counts as inactive or inconclusive.

Key:
[1] = Cytometric Cell-Based qHTS for Inhibitors of the mTORC1 Signaling Pathway in MEF (Tsc2-/-, p53-/-) Cells (AID 2660);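 also: percent of cells above a phospho-rpS6 to PI ratio cutoff in each well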
Procedure, shortened: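 Cells are plated, treated with compound for 24 hrs at 37 degree Celsius, then fixed, blocked and immunostained for phospho-rpS6 Ser235/236. Propidium iodide counterstain follows. Per-well % positive cells is derived from the PI-normalized phospho-S6 signal.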

[2] = High Content Imaging Cell-Based qHTS for Inhibitors of the mTORC1 Signaling Pathway in MEF (Tsc2-/-, p53-/-) Cells (AID 2666); conditions: at 38.3 µM (top of the series);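 also: percent of cells scored positive for phospho-rpS6 Ser235/236 immunostaining by imaging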
Procedure, shortened: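 Phospho-rpS6 (Ser235/236) immunofluorescence, normalized and scored as % positive cells using rapamycin and DMSO controls, was read in empty-vector Tsc2-/-, p53-/- MEFs after 24 h compound exposure at 37 C; propidium iodide counted cells.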

[3] = High Content Imaging Cell-Based qHTS for Inhibitors of the mTORC1 Signaling Pathway in MEF Cells (AID 2667);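 also: Tsc2-/- p53-/- MEFs stably re-expressing wild-type Tsc2 exposed 24 h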
Procedure, shortened: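 WT MEFs (Tsc2-/-, p53-/- re-expressing Tsc2), in DMEM + 10% FBS, were treated with compound for 24 h at 37 C. Cells were then fixed and stained for phospho-rpS6 Ser235/236 with propidium iodide as cell count. Values are % positive cells, with thresholds set against rapamycin-treated cells.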

[4] = Cytometry Cell-Based qHTS for Inhibitors of the mTORC1 Signaling Pathway in MEF cells (AID 2668);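 also: Tsc2-/- p53-/- mouse embryonic fibroblasts stably re-expressing wild-type Tsc2; percent cells positive for phospho-rpS6 Ser235/236 relative to propidium iodide stain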
Procedure, shortened: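 Tsc2-/-, p53-/- MEFs re-expressing WT Tsc2; cpd 24 hrs, 37 degree Celsius; PFA fix, Alexa-488 p-rpS6 (Ser235/236) Ab 2 hrs RT, PI counterstain; Acumen 488nm scan; p-S6/PI ratio → % positive cells; PI count = viability.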

[5] = molecular target: Ubiquitin carboxyl-terminal hydrolase 2 (Homo sapiens) (UniProt O75604); assay: qHTS Validation Assay for Inhibitors of Ubiquitin-specific Protease USP2a Using CHOP2 as the Reporter (AID 463106)
Procedure, shortened: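 USP2 core (10 nM final) was preincubated with compound 30 min at RT in pH 8.0 Tris/CaCl2/beta-ME/CHAPS buffer. Ub-CHOP2 and reporter substrate (25 nM final each) were then added, with fluorescence (Ex 485/Em 531) read after 60 min. Data were normalized to NEM full inhibition and fitted to concentration-response curves.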

[6] = molecular target: DNA polymerase III PolC-type (Bacillus subtilis (strain 168)) (UniProt P13267); assay: qHTS Validation Assay for the Inhibitors of DNA Replication in Gram-Positive Bacteria (AID 485295);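 also: reconstituted holoenzyme with PolC plus beta clamp SSB and primase; PicoGreen fluorescence of double-stranded DNA made on primed circular M13 template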
Procedure, shortened: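 First, compound is mixed with the reconstituted replication complex and held at room temperature. Next, circular single-stranded M13Gori with nucleotides starts synthesis. Finally, PicoGreen in EDTA halts the reaction and stains double-stranded product for fluorescence reading.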

[7] = molecular target: Tumor susceptibility gene 101 protein (Homo sapiens) (UniProt Q99816); assay: qHTS Validation Assay for Iinhibitors of HIV-1 Budding by Blocking the Interaction of PTAP/TSG101 (AID 485342; calls by dose curve)
Procedure, shortened: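 Binding of a FITC-tagged PTAP-motif peptide (50 nM) to the Tsg101 binding domain (10 uM) is monitored by fluorescence polarization. Compounds are pin-delivered before peptide addition, and incubation runs 20 min at room temperature.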

[8] = molecular target: Beta-2 adrenergic receptor (Homo sapiens) (UniProt P07550); assay: qHTS validation assay of beta-arrestin-biased ligands of beta2-adrenergic receptor (AID 485366)
Procedure, shortened: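 Values derive from curve-fitted %Activity of a luminescent beta-arrestin recruitment reporter; compounds tested up to 46 microM on Tango cells for 18 hr at 37 degrees C, 5% CO2.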

[9] = molecular target: Thioredoxin reductase 1, cytoplasmic (Rattus norvegicus) (UniProt O89049); assay: qHTS Assay for Substrates of Mammalian Selenoprotein Thioredoxin Reductase 1 (TrxR1) (AID 488772);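 also: NADPH fluorescence in the first read after selenite addition and not the 8 min delta; a drop in NADPH fluorescence below the no-compound background marks a TrxR1 substrate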
Procedure, shortened: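 Quantitative HTS in Tris-HCl buffer at pH 7.5 with EDTA and Tween-20, using rat TrxR1, 400 uM NADPH and 400 uM selenite (final). A fall in initial NADPH fluorescence relative to background marked substrate behaviour.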

[10] = molecular target: Thioredoxin reductase 1, cytoplasmic (Rattus norvegicus) (UniProt O89049); assay: qHTS Assay for Inhibitors of Mammalian Selenoprotein Thioredoxin Reductase 1 (TrxR1) (AID 488773);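 also: drop in NADPH fluorescence over an 8 min run after selenite addition; nearly all actives have a fitted effect of over 40% in size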
Procedure, shortened: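 Steps: enzyme (90 nM) plus NADPH (400 uM final), 5 min at ~22 deg C; compound added, 15 min; selenite (400 uM final) added; fluorescence followed for 8 min. Concentration-response curves derived from the normalized delta values.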

[11] = molecular target: Flap endonuclease 1 (Homo sapiens) (UniProt P39748); assay: qHTS Validation Assay for the Inhibitors of Human Flap endonuclease 1 (FEN1) (AID 488816)
Procedure, shortened: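 Human FEN1 (10 nM) preincubated 15 min at room temperature with compounds, then flap DNA substrate added at 50 nM final. Fluorescence read at 0 and 15 min; concentration-response fitted with four-parameter Hill equation.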

[12] = molecular target: Chromobox protein homolog 1 (Homo sapiens) (UniProt P83916); assay: qHTS Validation Assay for Inhibitors of HP1-beta Chromodomain Interactions with Methylated Histone Tails (AID 488953);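 also: loss of AlphaScreen luminescence from HP1-beta binding biotinylated H3K9me3 peptide; nearly all actives have a fitted effect of over 50% in size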
Procedure, shortened: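 HP1-beta (50 nM) was preincubated 30 min at room temperature with biotinylated H3(1-18)K9me3 peptide (50 nM) in PBS pH 7.4, 0.01% Tween-20, then with compounds 30 min. AlphaScreen signal was read after streptavidin donor/nickel chelate acceptor beads (10 ug/mL final).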

[13] = molecular target: Methanococcus maripaludis chaperonin (MmCpn) (UniProt Q6LX38); assay: High-Throughput Screening for Modulators of Cytosolic Chaperonin Activity: MmCpn Primary Screen (AID 488978);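 also: 50 nM MmCpn enzyme hydrolysing 30 µM ATP at 37 °C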
Procedure, shortened: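 Steps: chaperonin 50 nM final; add compound, 5 min RT; start with ATP, 30 uM final; hold 10 min at 37C; add ADP Transcreener HTRF reagent, 5 min; read ex 320, em 590 and 665 nm.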

[14] = Validation screen for small molecules that induce DNA re-replication in MCF 10A normal breast cells (AID 463097); also: nearly all actives have a fitted effect of over 60% in size
Procedure, shortened: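 Image-based qHTS: normal breast cells are incubated with compound for 48 hr, stained with Hoechst, and scanned for total nuclear fluorescence. Compounds raising the fraction of nuclei with elevated DNA content count as re-replication inducers.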

[15] = Quantitative high throughput screen for delayed death inhibitors of the malarial parasite plastid, 96 hour incubation (AID 488745); also: nearly all actives have a fitted effect of over 70% in size
Procedure, shortened: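 P. falciparum carrying an integrated firefly luciferase reporter, grown in erythrocytes (2% hematocrit, 0.1% parasitemia final) in RPMI 1640/0.5% Albumax, was exposed to compound for 96 h (two generations) at 37 C, 5% CO2. Luminescence decrease indicated growth inhibition.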

[16] = Quantitative high throughput screen for delayed death inhibitors of the malarial parasite plastid, 48 hour incubation (AID 488752); also: nearly all actives have a fitted effect of over 65% in size
Procedure, shortened: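 Erythrocytes infected with P. falciparum carrying an integrated firefly luciferase reporter (2% hematocrit, 0.1% parasitemia final) were exposed to compounds in RPMI 1640/0.5% Albumax for 48 h at 37 C, 5% CO2. Growth inhibition was scored as reduced luminescence.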

[17] = molecular target: M-phase phosphoprotein 8 (Homo sapiens) (UniProt Q99549); assay: qHTS Validation Assay for Inhibitors for MPP8 Chromodomain Interactions with Methylated Histone Tails (AID 488949);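 also: 50 nM MPP8 with 50 nM peptide preformed then compounds added for 30 min; AlphaScreen signal from MPP8 chromodomain bound to biotinylated H3K9me3 peptide; top concentration of the series differs between compounds; nearly all actives have a fitted effect of over 55% in size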
Procedure, shortened: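 50 nM MPP8 + 50 nM b-H3K9me3 peptide, PBS pH 7.4/0.01% Tween-20, 30 min RT; + cpd 30 min RT; + AlphaScreen donor/Ni-chelate acceptor beads 10 ug/mL final, 30 min dark; luminescence read.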

[18] = molecular target: Transient receptor potential cation channel subfamily V member 1 (Homo sapiens) (UniProt Q8NER1); assay: HTS Assay for Compounds that Act as Enhancers of the Vanilloid Receptor 1 (AID 488979)
Procedure, shortened: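 TRPV1 cells loaded with Fluo-8 calcium dye; compound added and Ca2+ signal (ex 480/em 520 nm) followed 3 min, then capsaicin at EC20 added and read 2 more min to detect enhancement.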

[19] = qHTS Validation Assay to Find Inhibitors of Chronic Active B-Cell Receptor Signaling (AID 485345; active = well fitted curve in the direction sought with a large enough effect in the main read-out, with a control signal flat, not every such curve was filed as active)
Procedure, shortened: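 TMD8 ABC-DLBCL cells stably carrying doxycycline-inducible IkappaBalpha–green luciferase fusion plus unfused red luciferase; compounds 46 uM to 3 nM, 4 h at 37C with doxycycline. Corrected green/red luminescence ratio normalized to 10 uM MG-132 and basal cell wells; curves fitted.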

[20] = molecular target: ATP-dependent 6-phosphofructokinase (Trypanosoma brucei brucei) (UniProt O15648); assay: qHTS Validation Assay to Find Inhibitors of T. brucei phosphofructokinase (AID 485368)
Procedure, shortened: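 Enzyme reaction in triethanolamine buffer pH 8.0 with 5 mM MgCl2, 0.01% Tween20 and 0.1% BSA; PFK 1.25 nM, F6P 0.5 mM, ATP 0.1 mM, 45 min RT. ADP quantified by ADP-Glo.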

Measured: outcome

Chain of Ubiquitin carboxyl-terminal hydrolase 2 (Homo sapiens) (O75604 whole entry, looked up): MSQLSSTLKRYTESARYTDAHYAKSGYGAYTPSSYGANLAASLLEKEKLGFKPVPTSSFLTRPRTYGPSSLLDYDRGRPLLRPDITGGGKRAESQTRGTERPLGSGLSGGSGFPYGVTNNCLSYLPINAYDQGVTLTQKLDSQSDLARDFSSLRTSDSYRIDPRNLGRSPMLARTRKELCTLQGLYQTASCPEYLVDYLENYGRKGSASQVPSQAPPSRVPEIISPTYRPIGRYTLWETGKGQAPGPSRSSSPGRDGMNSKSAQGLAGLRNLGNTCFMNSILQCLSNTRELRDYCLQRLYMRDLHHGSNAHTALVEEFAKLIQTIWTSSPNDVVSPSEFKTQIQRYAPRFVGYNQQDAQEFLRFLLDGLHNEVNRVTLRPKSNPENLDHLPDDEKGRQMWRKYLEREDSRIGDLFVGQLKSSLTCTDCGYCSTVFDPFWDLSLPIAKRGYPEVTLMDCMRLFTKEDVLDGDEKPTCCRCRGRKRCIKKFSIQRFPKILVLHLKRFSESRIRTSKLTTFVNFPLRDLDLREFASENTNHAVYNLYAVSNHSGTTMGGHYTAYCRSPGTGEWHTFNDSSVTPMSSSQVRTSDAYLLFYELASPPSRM
Chain of Beta-2 adrenergic receptor (Homo sapiens) (P07550 whole entry, looked up): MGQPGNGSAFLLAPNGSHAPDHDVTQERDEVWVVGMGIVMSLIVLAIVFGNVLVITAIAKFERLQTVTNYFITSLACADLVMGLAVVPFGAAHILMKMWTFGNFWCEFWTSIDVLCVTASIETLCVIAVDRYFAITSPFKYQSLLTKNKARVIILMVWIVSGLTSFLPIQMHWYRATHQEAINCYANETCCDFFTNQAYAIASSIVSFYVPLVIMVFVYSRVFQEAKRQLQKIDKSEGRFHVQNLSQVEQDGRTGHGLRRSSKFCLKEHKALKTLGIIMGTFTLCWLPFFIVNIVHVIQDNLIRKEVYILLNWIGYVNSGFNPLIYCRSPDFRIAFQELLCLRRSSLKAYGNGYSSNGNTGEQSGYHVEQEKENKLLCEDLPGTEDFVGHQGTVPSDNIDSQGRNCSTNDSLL
Chain of M-phase phosphoprotein 8 (Homo sapiens) (Q99549 whole entry, looked up): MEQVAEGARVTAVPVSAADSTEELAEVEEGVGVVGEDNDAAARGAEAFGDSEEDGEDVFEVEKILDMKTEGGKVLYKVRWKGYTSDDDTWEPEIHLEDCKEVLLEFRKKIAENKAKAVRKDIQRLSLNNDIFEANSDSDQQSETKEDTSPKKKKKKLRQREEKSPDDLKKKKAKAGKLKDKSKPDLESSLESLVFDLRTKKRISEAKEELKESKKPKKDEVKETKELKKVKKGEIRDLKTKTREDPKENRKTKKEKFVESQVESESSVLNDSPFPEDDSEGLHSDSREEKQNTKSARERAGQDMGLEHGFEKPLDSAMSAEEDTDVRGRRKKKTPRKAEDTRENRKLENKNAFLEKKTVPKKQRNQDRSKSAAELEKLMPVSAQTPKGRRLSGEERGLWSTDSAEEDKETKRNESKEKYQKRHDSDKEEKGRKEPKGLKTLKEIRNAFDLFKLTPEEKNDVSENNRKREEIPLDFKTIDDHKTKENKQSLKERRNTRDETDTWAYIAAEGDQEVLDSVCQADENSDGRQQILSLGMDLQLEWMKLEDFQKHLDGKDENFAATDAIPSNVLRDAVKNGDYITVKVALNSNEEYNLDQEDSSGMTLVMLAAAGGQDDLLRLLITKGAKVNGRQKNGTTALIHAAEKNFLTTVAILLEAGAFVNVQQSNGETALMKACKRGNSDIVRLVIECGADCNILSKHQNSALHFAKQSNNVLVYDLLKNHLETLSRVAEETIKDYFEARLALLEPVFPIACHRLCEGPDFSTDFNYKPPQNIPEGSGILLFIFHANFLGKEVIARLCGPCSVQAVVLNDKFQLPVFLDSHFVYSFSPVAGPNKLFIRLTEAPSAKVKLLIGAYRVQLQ
Chain of Methanococcus maripaludis chaperonin (MmCpn) (Q6LX38 1-543): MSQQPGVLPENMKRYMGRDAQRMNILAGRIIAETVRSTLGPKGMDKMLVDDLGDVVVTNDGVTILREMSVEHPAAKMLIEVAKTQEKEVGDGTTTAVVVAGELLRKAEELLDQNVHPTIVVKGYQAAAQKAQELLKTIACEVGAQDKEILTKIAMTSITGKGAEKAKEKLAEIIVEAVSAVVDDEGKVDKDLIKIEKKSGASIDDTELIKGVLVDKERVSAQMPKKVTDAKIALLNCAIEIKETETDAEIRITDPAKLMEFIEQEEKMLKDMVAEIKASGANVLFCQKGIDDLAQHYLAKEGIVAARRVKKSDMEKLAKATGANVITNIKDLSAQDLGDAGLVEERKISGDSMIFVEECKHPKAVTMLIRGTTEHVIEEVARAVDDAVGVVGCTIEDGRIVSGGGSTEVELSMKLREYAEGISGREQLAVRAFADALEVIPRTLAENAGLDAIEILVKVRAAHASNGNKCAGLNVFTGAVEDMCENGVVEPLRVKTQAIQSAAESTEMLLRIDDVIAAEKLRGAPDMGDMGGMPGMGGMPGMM
Chain of DNA polymerase III PolC-type (Bacillus subtilis (strain 168)) (P13267 whole entry, looked up): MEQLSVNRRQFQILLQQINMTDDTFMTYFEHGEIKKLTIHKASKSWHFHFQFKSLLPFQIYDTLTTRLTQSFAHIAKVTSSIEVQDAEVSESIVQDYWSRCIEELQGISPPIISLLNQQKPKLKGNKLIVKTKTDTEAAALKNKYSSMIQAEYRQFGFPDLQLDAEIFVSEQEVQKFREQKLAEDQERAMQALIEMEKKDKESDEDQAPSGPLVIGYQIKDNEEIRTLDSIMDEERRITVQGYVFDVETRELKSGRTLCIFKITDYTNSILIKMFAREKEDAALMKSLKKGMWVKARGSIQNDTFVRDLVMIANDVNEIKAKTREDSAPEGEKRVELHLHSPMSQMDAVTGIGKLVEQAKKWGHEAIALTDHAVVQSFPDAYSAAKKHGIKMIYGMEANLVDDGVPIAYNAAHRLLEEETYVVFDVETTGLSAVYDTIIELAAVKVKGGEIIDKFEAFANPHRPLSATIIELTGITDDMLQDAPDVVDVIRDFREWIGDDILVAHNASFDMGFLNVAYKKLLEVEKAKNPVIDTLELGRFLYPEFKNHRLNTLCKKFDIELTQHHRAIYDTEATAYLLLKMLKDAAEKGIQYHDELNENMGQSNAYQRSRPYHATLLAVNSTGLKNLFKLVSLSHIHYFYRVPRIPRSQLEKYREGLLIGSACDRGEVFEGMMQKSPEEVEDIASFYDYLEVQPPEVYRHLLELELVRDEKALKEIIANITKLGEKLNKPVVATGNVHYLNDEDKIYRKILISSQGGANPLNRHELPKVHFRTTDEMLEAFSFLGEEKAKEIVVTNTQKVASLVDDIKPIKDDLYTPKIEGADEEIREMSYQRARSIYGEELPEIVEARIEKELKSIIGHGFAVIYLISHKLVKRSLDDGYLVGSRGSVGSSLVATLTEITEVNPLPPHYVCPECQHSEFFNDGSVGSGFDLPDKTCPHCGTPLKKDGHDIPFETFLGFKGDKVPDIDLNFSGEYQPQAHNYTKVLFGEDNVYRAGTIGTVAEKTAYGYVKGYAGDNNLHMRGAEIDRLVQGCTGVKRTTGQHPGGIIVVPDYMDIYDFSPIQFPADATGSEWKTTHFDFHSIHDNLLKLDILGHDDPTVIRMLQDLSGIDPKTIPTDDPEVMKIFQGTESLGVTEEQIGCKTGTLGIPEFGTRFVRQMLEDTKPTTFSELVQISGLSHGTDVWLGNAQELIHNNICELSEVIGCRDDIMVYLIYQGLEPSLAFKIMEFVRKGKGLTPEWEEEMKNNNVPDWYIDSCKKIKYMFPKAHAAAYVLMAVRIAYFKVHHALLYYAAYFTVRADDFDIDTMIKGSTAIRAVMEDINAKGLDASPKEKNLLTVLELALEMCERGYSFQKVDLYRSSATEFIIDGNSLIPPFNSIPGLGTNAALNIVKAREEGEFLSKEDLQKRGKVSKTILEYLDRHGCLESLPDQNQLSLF
Chain of Tumor susceptibility gene 101 protein (Homo sapiens) (Q99816 whole entry, looked up, the tested form may be a part): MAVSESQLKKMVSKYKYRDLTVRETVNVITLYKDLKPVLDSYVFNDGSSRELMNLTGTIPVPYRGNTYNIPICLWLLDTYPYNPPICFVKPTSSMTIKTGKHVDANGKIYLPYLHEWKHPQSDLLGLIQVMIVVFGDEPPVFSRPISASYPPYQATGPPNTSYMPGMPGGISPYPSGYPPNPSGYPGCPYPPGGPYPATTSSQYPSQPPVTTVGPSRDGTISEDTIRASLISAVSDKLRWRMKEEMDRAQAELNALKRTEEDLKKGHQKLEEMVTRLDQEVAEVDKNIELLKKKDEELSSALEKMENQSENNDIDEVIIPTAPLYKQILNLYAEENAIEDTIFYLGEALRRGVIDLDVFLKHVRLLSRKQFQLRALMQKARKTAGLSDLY
Chain of Thioredoxin reductase 1, cytoplasmic (Rattus norvegicus) (O89049 whole entry, looked up): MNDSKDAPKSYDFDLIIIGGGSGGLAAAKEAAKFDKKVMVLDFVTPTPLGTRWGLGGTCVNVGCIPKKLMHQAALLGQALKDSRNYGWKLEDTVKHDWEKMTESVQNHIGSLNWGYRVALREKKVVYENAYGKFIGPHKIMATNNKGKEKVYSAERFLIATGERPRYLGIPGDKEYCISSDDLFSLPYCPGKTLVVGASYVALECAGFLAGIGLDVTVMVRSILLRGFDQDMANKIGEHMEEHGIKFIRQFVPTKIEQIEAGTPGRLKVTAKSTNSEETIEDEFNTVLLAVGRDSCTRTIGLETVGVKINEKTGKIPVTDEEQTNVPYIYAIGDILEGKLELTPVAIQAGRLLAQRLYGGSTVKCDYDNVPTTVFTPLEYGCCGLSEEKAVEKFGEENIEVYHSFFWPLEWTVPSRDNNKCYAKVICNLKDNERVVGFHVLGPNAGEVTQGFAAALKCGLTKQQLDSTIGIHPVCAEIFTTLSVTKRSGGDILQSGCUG
Chain of Chromobox protein homolog 1 (Homo sapiens) (P83916 whole entry, looked up): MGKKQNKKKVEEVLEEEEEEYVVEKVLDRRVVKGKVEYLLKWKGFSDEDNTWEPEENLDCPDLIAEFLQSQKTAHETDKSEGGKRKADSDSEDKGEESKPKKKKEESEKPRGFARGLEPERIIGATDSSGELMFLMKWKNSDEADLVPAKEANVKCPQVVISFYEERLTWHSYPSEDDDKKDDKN

COc1ccc2cc([S+]([O-])Cc3ncc(C)c(OC)c3C)nc2c1
inactive: [1] | [2] | [3] | [4] | [5] | [6] | [7] | [8] | [9] | [10] | [11] | [12] | [13]

N=c1ccn2c(n1)O[C@H]1[C@@H](O)[C@@H](CO)O[C@H]12
inactive: [14] | [15] | [16] | [17] | [18]

CN[C@H](CC(C)C)C(=O)N[C@H]1C(=O)N[C@@H](CC(N)=O)C(=O)N[C@@H]2C(=O)N[C@H]3C(=O)N[C@H](C(=O)N[C@H](C(=O)O)c4cc(O)cc(O)c4-c4cc3ccc4O)[C@H](O)c3ccc(c(Cl)c3)Oc3cc2cc(c3O[C@@H]2O[C@H](CO)[C@@H](O)[C@H](O)[C@@H]2O[C@H]2C[C@](C)(N)[C@H](O)[C@H](C)O2)Oc2ccc(cc2Cl)[C@H]1O
inactive: [1] | [2] | [3] | [4] | [5] | [6] | [7] | [19] | [8] | [9] | [10] | [17] | [13]

O=c1[nH]c(=O)n([C@H]2C[C@@H](O)[C@@H](CO)O2)cc1C=CBr
inactive: [1] | [2] | [3] | [4] | [5] | [6] | [7] | [19] | [8] | [20] | [9] | [10] | [11] | [17] | [12] | [13]
